# According to PMC5540273 (PLoS ONE, 2017):
# System: SYK
# Conditions: concentration: 1 μM,replicates: in singlicate; n = 1
# 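Also: KINOMEscan kinase panel screen.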
row,Compound,%Inh [%]
1,CN1CCN(CCCNc2nccc(-c3c(-c4ccc(F)cc4)nn4cc(C(N)=O)ccc34)n2)CC1 [GW622475],11
2,C[C@@H]1CNc2c(sc3ccc4nc(-c5ccc(O)cc5)ccc4c23)C(=O)N1,0
3,CCn1c(-c2nonc2N)nc2cncc(Br)c21 [SB-738004],8
4,C[C@@H]1CCN(C(=O)N2CCCC2)C[C@@H]1N(C)c1ncnc2[nH]ccc12,21
5,CS(=O)c1ccc(-c2coc3ccc(-c4n[nH]c(=O)o4)cc23)cc1 (centres unmarked),0
6,CCn1c(-c2nonc2N)nc2cncc(CNC3CCNCC3)c21.Cl [SB-747651],21
7,C[C@@H](Oc1cc(-n2cnc3cc(-c4cnn(C)c4)ccc32)sc1C(N)=O)c1ccccc1Cl [GSK580432],92.3
8,CN1CCN(CCNc2nc3cc(Oc4ccc(NC(=O)Nc5cc(C(F)(F)F)ccc5F)cc4)ccc3[nH]2)CC1.Cl.Cl [GW768504],16
9,CCNCC(Cc1ccccc1)NC(=O)c1cc(Br)c(-c2ccnc3[nH]ccc23)s1.Cl.Cl (centres unmarked) [GSK1383280],0
10,CCCC(=O)Nc1n[nH]c2ncccc12 [SB-601436],8
11,COc1cccc(C2=C(Nc3cccc(Cl)c3)C(=O)NC2=O)c1 [SB-341556],3
12,C[C@@H]1CNc2c(sc3ccc4nc(-c5ccncc5)ccc4c23)C(=O)N1,11
13,CC(=O)c1c(-c2ccncc2)[nH]c(-c2ccncc2)c1C [GW493036],24
14,CCN1CCN(CCCC(=O)Nc2n[nH]c3nc(-c4ccc(O)cc4)c(Br)cc23)CC1 [SB-731579],0
15,O=c1[nH]cc(-c2ccc(O)cc2)c2sc(-c3ccncc3)cc12 [GSK1033723],26
16,Nc1nccc(-c2ccc3c(N)n[nH]c3c2)n1 [GSK1034945],0
17,COC(=O)c1cccc(NC(=O)NC2CCN(c3ccnc(NCc4ccc(F)cc4)n3)CC2)c1 [GSK1379860],25
18,COc1cc2nccc(Nc3ccc(Oc4ccccc4)cc3)c2cc1OC.Cl [GI261656],0
19,Cn1ccc2ncnc(Oc3ccc(NC(=O)Nc4cccc(C(F)(F)F)c4)c(Cl)c3)c21,1

row,Compound,%Inh [%]
1,CNC(=O)c1ccccc1Nc1nc(Nc2cccc(CS(C)(=O)=O)c2)ncc1C.O=CO [GSK1520489],70
2,Cc1cccc2c(-c3ccncc3)c(-c3ccc(F)cc3)nn12.Cl [GW461487],25
3,Cc1nnc(-c2ccc3occ(-c4ccc(S(C)=O)cc4)c3n2)o1 (centres unmarked),0
4,OCCn1cc(-c2cnc3nnn(Cc4ccc5ncccc5c4)c3n2)cn1,0
5,COC(=O)c1cccc(NC(=O)NC2CCN(c3ccnc(Nc4cc(OC)c(OC)c(OC)c4)n3)C2)c1 (centres unmarked) [GSK1379767],34
6,O=C(Nc1cccc(C(F)(F)F)c1)c1cccc(Oc2ccc3nccn3n2)c1,14
7,Cc1cccc(-c2nc(Nc3ccncc3)c3sccc3n2)n1 [GW869641],20
8,COc1cc2ncn(-c3cc(OCC4CCCCC4)c(C(N)=O)s3)c2cc1OC [GSK204559],35
9,Cn1cc(-c2cccc3c(N)c(C(N)=O)nnc23)cn1,11
10,NC(=O)Nc1sc(-c2ccc(F)cc2)cc1C(N)=O [GW789449],32
11,c1ccc(Oc2ccc(Nc3ccnc4ccc(-c5ccccn5)cc34)cc2)cc1 [GW407034],1
12,Cn1ccc2ncnc(Oc3ccc(NC(=O)Nc4cnn(C(C)(C)C)c4)c(Cl)c3)c21,0
13,Cc1ccc(Nc2ccnc(Nc3ccc4c(c3)CS(=O)(=O)C4)n2)cc1O.Cl [GW579362],93.2
14,Cc1ccc(C(=O)Nc2ccc(Oc3ccc4nc(NC(=O)C5CC5)cn4c3)c(F)c2)c(=O)n1-c1ccccc1,59
15,CC(C(=O)NC1CCN(c2ccnc(Nc3ccc(F)cc3)n2)C1)c1ccc(Cl)cc1 (centres unmarked) [GSK1379713],30
16,COC(=O)Nc1nc2cc(Oc3ccc(NC(=O)Nc4cc(C(F)(F)F)ccc4Cl)cc3)ccc2[nH]1.Cl [GW697465],24
17,CCOC(=O)N1CCC(n2cnc(-c3ccc(F)cc3)c2-c2ccnc(N)n2)CC1 [SB-219952],13
18,Cn1ccc2ncnc(Oc3ccc(NC(=O)Nc4cc(C(C)(C)C)on4)c(Cl)c3)c21,0

# System: SgK110
# Conditions: concentration: 1 μM,replicates: in singlicate; n = 1
row,Compound,%Inh [%]
1,CN1CCN(CCCNc2nccc(-c3c(-c4ccc(F)cc4)nn4cc(C(N)=O)ccc34)n2)CC1 [GW622475],7
2,C[C@@H]1CNc2c(sc3ccc4nc(-c5ccc(O)cc5)ccc4c23)C(=O)N1,0
3,CCn1c(-c2nonc2N)nc2cncc(Br)c21 [SB-738004],0
4,C[C@@H]1CCN(C(=O)N2CCCC2)C[C@@H]1N(C)c1ncnc2[nH]ccc12,73
5,CS(=O)c1ccc(-c2coc3ccc(-c4n[nH]c(=O)o4)cc23)cc1 (centres unmarked),0
6,CCn1c(-c2nonc2N)nc2cncc(CNC3CCNCC3)c21.Cl [SB-747651],2
7,C[C@@H](Oc1cc(-n2cnc3cc(-c4cnn(C)c4)ccc32)sc1C(N)=O)c1ccccc1Cl [GSK580432],0
8,CN1CCN(CCNc2nc3cc(Oc4ccc(NC(=O)Nc5cc(C(F)(F)F)ccc5F)cc4)ccc3[nH]2)CC1.Cl.Cl [GW768504],57
9,CCNCC(Cc1ccccc1)NC(=O)c1cc(Br)c(-c2ccnc3[nH]ccc23)s1.Cl.Cl (centres unmarked) [GSK1383280],79
10,CCCC(=O)Nc1n[nH]c2ncccc12 [SB-601436],0
11,COc1cccc(C2=C(Nc3cccc(Cl)c3)C(=O)NC2=O)c1 [SB-341556],0
12,C[C@@H]1CNc2c(sc3ccc4nc(-c5ccncc5)ccc4c23)C(=O)N1,0
13,CC(=O)c1c(-c2ccncc2)[nH]c(-c2ccncc2)c1C [GW493036],0
14,CCN1CCN(CCCC(=O)Nc2n[nH]c3nc(-c4ccc(O)cc4)c(Br)cc23)CC1 [SB-731579],0
15,O=c1[nH]cc(-c2ccc(O)cc2)c2sc(-c3ccncc3)cc12 [GSK1033723],0
16,Nc1nccc(-c2ccc3c(N)n[nH]c3c2)n1 [GSK1034945],0
17,COC(=O)c1cccc(NC(=O)NC2CCN(c3ccnc(NCc4ccc(F)cc4)n3)CC2)c1 [GSK1379860],0
18,COc1cc2nccc(Nc3ccc(Oc4ccccc4)cc3)c2cc1OC.Cl [GI261656],0
19,Cn1ccc2ncnc(Oc3ccc(NC(=O)Nc4cccc(C(F)(F)F)c4)c(Cl)c3)c21,0

row,Compound,%Inh [%]
1,CNC(=O)c1ccccc1Nc1nc(Nc2cccc(CS(C)(=O)=O)c2)ncc1C.O=CO [GSK1520489],100
2,Cc1cccc2c(-c3ccncc3)c(-c3ccc(F)cc3)nn12.Cl [GW461487],0
3,Cc1nnc(-c2ccc3occ(-c4ccc(S(C)=O)cc4)c3n2)o1 (centres unmarked),3
4,OCCn1cc(-c2cnc3nnn(Cc4ccc5ncccc5c4)c3n2)cn1,0
5,COC(=O)c1cccc(NC(=O)NC2CCN(c3ccnc(Nc4cc(OC)c(OC)c(OC)c4)n3)C2)c1 (centres unmarked) [GSK1379767],0
6,O=C(Nc1cccc(C(F)(F)F)c1)c1cccc(Oc2ccc3nccn3n2)c1,26
7,Cc1cccc(-c2nc(Nc3ccncc3)c3sccc3n2)n1 [GW869641],15
8,COc1cc2ncn(-c3cc(OCC4CCCCC4)c(C(N)=O)s3)c2cc1OC [GSK204559],0
9,Cn1cc(-c2cccc3c(N)c(C(N)=O)nnc23)cn1,0
10,NC(=O)Nc1sc(-c2ccc(F)cc2)cc1C(N)=O [GW789449],0
11,c1ccc(Oc2ccc(Nc3ccnc4ccc(-c5ccccn5)cc34)cc2)cc1 [GW407034],27
12,Cn1ccc2ncnc(Oc3ccc(NC(=O)Nc4cnn(C(C)(C)C)c4)c(Cl)c3)c21,38
13,Cc1ccc(Nc2ccnc(Nc3ccc4c(c3)CS(=O)(=O)C4)n2)cc1O.Cl [GW579362],0
14,Cc1ccc(C(=O)Nc2ccc(Oc3ccc4nc(NC(=O)C5CC5)cn4c3)c(F)c2)c(=O)n1-c1ccccc1,0
15,CC(C(=O)NC1CCN(c2ccnc(Nc3ccc(F)cc3)n2)C1)c1ccc(Cl)cc1 (centres unmarked) [GSK1379713],13
16,COC(=O)Nc1nc2cc(Oc3ccc(NC(=O)Nc4cc(C(F)(F)F)ccc4Cl)cc3)ccc2[nH]1.Cl [GW697465],0
17,CCOC(=O)N1CCC(n2cnc(-c3ccc(F)cc3)c2-c2ccnc(N)n2)CC1 [SB-219952],0
18,Cn1ccc2ncnc(Oc3ccc(NC(=O)Nc4cc(C(C)(C)C)on4)c(Cl)c3)c21,27
